From article PMC12820563, “FoxP3 forms a head-to-head dimer in vivo and stabilizes its multimerization on adjacent microsatellites”
Over roughly 16,000 sequences, “rpm ratio (pull-down/input)” has its median near 0.94; the highest 2% begin near 1.7. The full list was thinned out, with the highest values kept by preference.

Target: T1, MBP-FoxP1dN (Mus musculus, UniProt P58462 326-579)
T1 sequence: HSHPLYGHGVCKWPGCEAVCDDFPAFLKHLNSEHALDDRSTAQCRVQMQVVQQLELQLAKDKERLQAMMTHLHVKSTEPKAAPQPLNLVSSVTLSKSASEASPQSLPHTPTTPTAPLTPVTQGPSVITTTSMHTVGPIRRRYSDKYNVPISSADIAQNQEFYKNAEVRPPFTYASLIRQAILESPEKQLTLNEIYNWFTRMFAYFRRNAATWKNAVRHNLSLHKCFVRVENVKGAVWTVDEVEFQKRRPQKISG
Assay: PD-seq (MBP pull-down with sequencing); 20 mM Tris-HCl pH 7.5, 100 mM NaCl, 1.5 mM MgCl2, 0.4 uM protein, 0.1 uM dsDNA library, 30 min, room temperature, amylose pull-down; high values mean tight binding
Settings: protein: recombinant; tags: His6-MBP; chain copies: 2; dsDNA, one strand shown
Procedure, shortened: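 His6-MBP-tagged mouse FoxP3 or FoxP1 fragment lacking the N-terminus, expressed in E. coli, was mixed at 0.4 µM with 0.1 µM Klenow-filled double-stranded degenerate DNA library. Incubation was 30 min at room temperature in Tris pH 7.5 buffer with NaCl and MgCl2. Complexes were caught on amylose resin and washed three times; DNA was released with proteinase K, PCR-barcoded and Illumina-sequenced. Binding is reads-per-million enrichment, pull-down over input, with replicates pooled.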

Row | Sequence | binding signal
1 | GATGATTGTTCTCCCAGCTGATGAATTTCAGGTATCGAGTAAACAAATTTTCCTAATCTTTCTGTTCAAGCGCCATCTAC | 0.919 RPM ratio (pull-down/input)
2 | GATGATTGTTCTCCCAGCTGATGAATTCTCTTATTCGAGTAAACAAATTTTCCTAATCTTTCTGTTCAAGCGCCATCTAC | 0.995 RPM ratio (pull-down/input)
3 | GATGATTGTTCTCCCAGCTGATGAATTTTAGGTGTCGAGTAAACAAATTTTCCTAATCTTTCTGTTCAAGCGCCATCTAC | 0.902 RPM ratio (pull-down/input)
4 | GATGATTGTTCTCCCAGCTGATGAATTTCTTTATTCGAGTAAACAAATTTTCCTAATCTTTCTGTTCAAGCGCCATCTAC | 0.979 RPM ratio (pull-down/input)
5 | GATGATTGTTCTCCCAGCTGATGAATTTTTTTACTCGAGTAAACAAATTTTCCTAATCTTTCTGTTCAAGCGCCATCTAC | 0.958 RPM ratio (pull-down/input)
6 | GATGATTGTTCTCCCAGCTGATGAATTTGTTGACTCGAGTAAACAAATTTTCCTAATCTTTCTGTTCAAGCGCCATCTAC | 2.35 RPM ratio (pull-down/input)
7 | GATGATTGTTCTCCCAGCTGATGAATTGTTTTGATCGAGTAAACAAATTTTCCTAATCTTTCTGTTCAAGCGCCATCTAC | 2.01 RPM ratio (pull-down/input)
8 | GATGATTGTTCTCCCAGCTGATGAATTCTCACAGTCGAGTAAACAAATTTTCCTAATCTTTCTGTTCAAGCGCCATCTAC | 0.875 RPM ratio (pull-down/input)
9 | GATGATTGTTCTCCCAGCTGATGAATTTGATGACTCGAGTAAACAAATTTTCCTAATCTTTCTGTTCAAGCGCCATCTAC | 0.974 RPM ratio (pull-down/input)
10 | GATGATTGTTCTCCCAGCTGATGAATTCTGGCTGTCGAGTAAACAAATTTTCCTAATCTTTCTGTTCAAGCGCCATCTAC | 0.808 RPM ratio (pull-down/input)
11 | GATGATTGTTCTCCCAGCTGATGAATTTGTATACTCGAGTAAACAAATTTTCCTAATCTTTCTGTTCAAGCGCCATCTAC | 2.13 RPM ratio (pull-down/input)
12 | GATGATTGTTCTCCCAGCTGATGAATTAATGCGCTCGAGTAAACAAATTTTCCTAATCTTTCTGTTCAAGCGCCATCTAC | 1.26 RPM ratio (pull-down/input)
13 | GATGATTGTTCTCCCAGCTGATGAATTATGTTCTTCGAGTAAACAAATTTTCCTAATCTTTCTGTTCAAGCGCCATCTAC | 1.15 RPM ratio (pull-down/input)
14 | GATGATTGTTCTCCCAGCTGATGAATTATGATGGTCGAGTAAACAAATTTTCCTAATCTTTCTGTTCAAGCGCCATCTAC | 1.1 RPM ratio (pull-down/input)
15 | GATGATTGTTCTCCCAGCTGATGAATTGTTTATATCGAGTAAACAAATTTTCCTAATCTTTCTGTTCAAGCGCCATCTAC | 2.47 RPM ratio (pull-down/input)
16 | GATGATTGTTCTCCCAGCTGATGAATTTATTCTATCGAGTAAACAAATTTTCCTAATCTTTCTGTTCAAGCGCCATCTAC | 1.16 RPM ratio (pull-down/input)
17 | GATGATTGTTCTCCCAGCTGATGAATTATGTATCTCGAGTAAACAAATTTTCCTAATCTTTCTGTTCAAGCGCCATCTAC | 1.45 RPM ratio (pull-down/input)
18 | GATGATTGTTCTCCCAGCTGATGAATTTGGTATGTCGAGTAAACAAATTTTCCTAATCTTTCTGTTCAAGCGCCATCTAC | 0.971 RPM ratio (pull-down/input)
19 | GATGATTGTTCTCCCAGCTGATGAATTTTGAATTTCGAGTAAACAAATTTTCCTAATCTTTCTGTTCAAGCGCCATCTAC | 0.984 RPM ratio (pull-down/input)
20 | GATGATTGTTCTCCCAGCTGATGAATTGGGTATCTCGAGTAAACAAATTTTCCTAATCTTTCTGTTCAAGCGCCATCTAC | 0.935 RPM ratio (pull-down/input)
21 | GATGATTGTTCTCCCAGCTGATGAATTGAAAAAATCGAGTAAACAAATTTTCCTAATCTTTCTGTTCAAGCGCCATCTAC | 1.03 RPM ratio (pull-down/input)
22 | GATGATTGTTCTCCCAGCTGATGAATTAGTGCAGTCGAGTAAACAAATTTTCCTAATCTTTCTGTTCAAGCGCCATCTAC | 0.937 RPM ratio (pull-down/input)
23 | GATGATTGTTCTCCCAGCTGATGAATTACCATTGTCGAGTAAACAAATTTTCCTAATCTTTCTGTTCAAGCGCCATCTAC | 1.04 RPM ratio (pull-down/input)
24 | GATGATTGTTCTCCCAGCTGATGAATTATAATCTTCGAGTAAACAAATTTTCCTAATCTTTCTGTTCAAGCGCCATCTAC | 0.909 RPM ratio (pull-down/input)
25 | GATGATTGTTCTCCCAGCTGATGAATTGCTATTATCGAGTAAACAAATTTTCCTAATCTTTCTGTTCAAGCGCCATCTAC | 1.8 RPM ratio (pull-down/input)
